Source: PubChem (National Center for Advancing Translational Sciences (NCATS))
Luciferase inh – blocks purified firefly luciferase enzyme activity | P08659 | purified P. pyralis luciferase, luminescence, biochemical | Potency, µM (highest dose often 115 µM), most hits filed as inhibitors | actives 2.5% (n = 76,000); further: nearly all actives have a fitted effect of over 65% in size
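FLuc 10nM, D-luciferin 10uM, ATP 10uM, Mg acetate 10mM, Tris acetate pH 7.5, Tween/BSA; cpd qHTS; enzyme added last; CCD luminescence.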
HEK293 tox – cytotoxic compounds in HEK 293 cells; Potency, µM (top dose mostly 115 µM), for inactives: at the highest dose activity change, negative = cytotoxicity, usual class: inhibitors; actives 6.6% (n = 94,000); AID 1345083; HEK 293 viability, ATP luminescence (CellTiter-Glo), 48-72 h; further: nearly all actives have a fitted effect of over 60% in size
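HEK 293 seeded at 250 cells/well receive compound via pintool. After 48 or 72 hr at 37 degree Celsius, 5% CO2 and 95% humidity, CellTiter-Glo is dispensed and luminescence read following 10 min at room temperature.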
NIH3T3 tox – cytotoxic compounds in NIH 3T3 cells | NIH 3T3 viability, CellTiter-Glo ATP luminescence, 48-72 h | Potency, µM (top dose mostly 96.7 µM), inactives show top-dose activity change, negative = cytotoxicity, usual class: inhibitors | actives 4.3% (n = 94,000) | AID 1345082; further: nearly all actives have a fitted effect of over 55% in size
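Mouse fibroblast NIH 3T3 cells, 400 per well, received compound via pintool and were incubated for 48 or 72 hr prior to CellTiter-Glo ATP luminescence measurement.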
NPR1 antag – blocks ANP-stimulated signaling of human Npr1 receptor; P16066; HEK293 hNpr1 GloSensor cGMP, ANP-stimulated luminescence; actives 1.6% (n = 76,000); Potency, µM (titrated, usually from 46.3 µM), inactives show top-dose activity change, negative = inhibition, actives largely listed as inhibitors; calls by dose curve; further: nearly all actives have a fitted effect of over 60% in size
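Compound pre-incubated 30 min at room temperature on GloSensor-loaded HEK293 cells stably carrying hNpr1 and the pGS-40F cGMP biosensor. Stimulation uses hNppA at 0.1 nM final; luminescence is taken at baseline and 20 min post-agonist.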
An asterisk follows results filed as active; [ ] = another dose, or the depositor's remark. A selection: hits, their analogues and other compounds. The true share with any hit is near 11%. Unless noted, the call rests on the fitted dose curve; in most records, active means well fitted curve in the direction sought with a large enough effect; inconclusive means small, poorly fitted or top-dose-only effect, or another doubt; inactive means no such curve, though single readings can be large; an effect the other way counts as inactive or inconclusive. On the % scale 0 is the no-effect control and ±100 the full control effect; potency means the concentration at half of the fitted maximal effect.

`CN1CCOc2c(C(=O)NCCc3cnc[nH]3)cc(-c3ccccc3)cc21` gave Luciferase inh inactive, HEK293 tox inconclusive, NIH3T3 tox 79.4µM* and NPR1 antag -0.4%[70.6 µM].
For O=C(Nc1ccc(C(F)(F)F)cc1)N1CCCC(Cn2c(C3CC3)nc3cccnc32)C1 (stereo not given) the results were Luciferase inh inactive, HEK293 tox 39.8µM*, NIH3T3 tox 31.6µM* and NPR1 antag -18.7%.
`CN1CC(=O)N(C2CCCNCC2)Cc2c1ncnc2N1CCc2ccccc2C1` (stereo not given) gave HEK293 tox 1.5% and NIH3T3 tox -9.5%.
For Cc1ccc(CNC(=O)N2CCCN(S(=O)(=O)c3ccccc3)CCC(=O)NCC2)cc1 the results were Luciferase inh inactive, HEK293 tox -6.0%, NIH3T3 tox -19.3% and NPR1 antag -9.8%.
Screening CN1C(=O)C2(CCN(Cc3ccccc3)C2)c2ccccc21 (stereo not given) returned Luciferase inh inactive, HEK293 tox 100µM*, NIH3T3 tox inconclusive and NPR1 antag 0.0%[70.6 µM].
COc1ccccc1-c1nc2nccc(-c3ccc4c(c3)OCCCO4)n2n1 was read as Luciferase inh inconclusive, HEK293 tox 17.8µM*, NIH3T3 tox inconclusive and NPR1 antag -12.3%.
`CN(C)c1cccc(C(=O)NC2CCN(c3cc(-c4ccccc4)[nH]n3)CC2)c1` gave Luciferase inh 39.8µM*, HEK293 tox inconclusive, NIH3T3 tox inconclusive and NPR1 antag -22.3%.
`CCN1c2cc(C(=O)NCc3cccc(C(F)(F)F)c3)ccc2C(=O)N2CCCCCC21` (stereo not given) gave Luciferase inh inactive, HEK293 tox 17.8µM*, NIH3T3 tox inconclusive and NPR1 antag inconclusive.
`C=CCNC(=O)N1C[C@@H](C(=O)OCC)[C@@H]2Oc3c(C)cccc3[C@@H]21` gave HEK293 tox -10.1% and NIH3T3 tox inconclusive.
COc1cccc(C(=O)N2CC(=O)N(Cc3ccccc3)CC(O)C2)c1 (stereo not given) was read as HEK293 tox -12.7% and NIH3T3 tox inconclusive.
For COc1ccc(-c2cc(N3CCCN(C(=O)c4ccc(C)s4)CC3)n[nH]2)cc1 the results were Luciferase inh inconclusive, HEK293 tox 39.8µM*, NIH3T3 tox inconclusive and NPR1 antag 0.0%.
For COc1ccc(-c2nc(C)nc3c2CN([S+](=O)([O-])c2ccccc2)CC3)cc1 the results were HEK293 tox inactive and NIH3T3 tox 35.5µM*.
For COc1ccc(S(=O)(=O)N2CCC3(CC2)CC(CC(=O)NC2CC2)CCO3)cc1 (stereo not given) the results were Luciferase inh inactive, HEK293 tox -10.2%, NIH3T3 tox 2.4% and NPR1 antag -1.6%.
For Cc1nn(-c2ccccc2)c2c1C(C(C)C)N(C1CN(C(=O)N(C)C)C1)C2=O (stereo not given) the results were HEK293 tox inconclusive and NIH3T3 tox -25.9%.
CC1=C[C@@H](CNC(=O)CCC(=O)O)[C@H](C(C)C)C[C@H]1Cc1nc2c(C)cccc2[nH]1 was read as Luciferase inh inactive, HEK293 tox inconclusive, NIH3T3 tox -1.8%[174 µM] and NPR1 antag -1.8%[70.6 µM].
Screening O=C(c1ccc(F)c(F)c1)N1CCN(c2cc(-c3ccc(F)cc3)[nH]n2)CC1 returned Luciferase inh inactive, HEK293 tox inconclusive, NIH3T3 tox inconclusive and NPR1 antag inconclusive.
Screening CCCc1noc(-c2cn(C3CCN(C(=O)c4cccs4)CC3)nn2)n1 returned Luciferase inh inactive, HEK293 tox -5.1%, NIH3T3 tox -23.3% and NPR1 antag -18.3%.
`CSc1ccc(-c2cccc(C(=O)NCCNC(=O)c3ccccc3)c2)cc1` gave HEK293 tox inconclusive and NIH3T3 tox -28.9%.
For OCCOc1ccccc1CN1CCCC(Nc2ccc(F)c(F)c2)C1 (stereo not given) the results were Luciferase inh inactive, HEK293 tox -19.7%, NIH3T3 tox -34.9% and NPR1 antag -1.1%.
`CCCN1C(=O)CCc2cc(NC(=O)c3ccc(C)s3)ccc21` gave Luciferase inh inconclusive, HEK293 tox 35.5µM*, NIH3T3 tox inconclusive and NPR1 antag -9.8%.
Screening O=C1Nc2ccccc2CN(C/C=C/c2ccccc2)C12CCNC2 (stereo not given) returned HEK293 tox inconclusive and NIH3T3 tox 25.1µM*.
`O=C(Cc1c[nH]c2ncc(-c3cccnc3)cc12)NC1CC1` gave Luciferase inh inactive, HEK293 tox -18.6%[230 µM], NIH3T3 tox 70.8µM* and NPR1 antag 1.0%[70.6 µM].
Screening Cc1ccc(Nc2ccnc(N3CCCN([S+](=O)([O-])c4cccs4)C3)n2)cc1 returned HEK293 tox 25.1µM* and NIH3T3 tox inconclusive.
For CCC(C)Oc1ccc(CNC(=O)c2cn(CCN)nn2)cc1 (stereo not given) the results were Luciferase inh inactive, HEK293 tox 31.6µM*, NIH3T3 tox inconclusive and NPR1 antag 2.5%.
Cn1ncc2c(C(=O)NCc3ccccc3F)cc(-c3ccccc3C(F)(F)F)nc21 was read as HEK293 tox 39.8µM* and NIH3T3 tox inconclusive.
`N#Cc1cccnc1-c1ccc(C(=O)N2CCC(NC(=O)C3CCCC3)CC2)cc1` gave HEK293 tox -15.6% and NIH3T3 tox -28.0%.
For COc1cccc(CCC(=O)N2CCC(Oc3ccc(-c4noc(C5CC5)n4)cc3)C2)c1 (stereo not given) the results were Luciferase inh inactive, HEK293 tox inconclusive, NIH3T3 tox inconclusive and NPR1 antag inconclusive.
Screening COCCCn1c(C)cnc1C1CCN(C(=O)NCC(=O)OC)C1 (stereo not given) returned Luciferase inh inactive, HEK293 tox inactive, NIH3T3 tox -2.5% and NPR1 antag 3.4%.
`O=C(c1cccs1)N1CCCN(c2cc(-c3ccc(F)cc3)[nH]n2)CC1` gave Luciferase inh inactive, HEK293 tox inconclusive, NIH3T3 tox -12.3% and NPR1 antag -9.8%.
`CO[C@H]1C[C@@H](O)C12CCN(C(=O)CCc1ccc(-c3cccs3)o1)CC2` gave Luciferase inh inactive, HEK293 tox 25.1µM*, NIH3T3 tox inconclusive and NPR1 antag inconclusive.
For c1ccc(CN2CCNc3cc(-c4ccncc4)ncc3C2)cc1 the results were Luciferase inh inconclusive, HEK293 tox inconclusive, NIH3T3 tox -19.3%[138 µM] and NPR1 antag 2.4%[70.6 µM].
O=C(CN1C(=O)NC(c2ccc(Cl)cc2)C2=C1COC2=O)Nc1cccc(F)c1 (stereo not given) was read as Luciferase inh inactive, HEK293 tox 44.7µM*, NIH3T3 tox 28.2µM* and NPR1 antag -17.1%.
`O=C(NCCc1nc(-c2ccccc2)cs1)c1ccc2nccn2c1` gave Luciferase inh inactive, HEK293 tox 39.8µM*, NIH3T3 tox inconclusive and NPR1 antag -17.5%.
Screening O=C(c1ccc(CCC2COc3ccccc3O2)cc1)N1CCCCC1 (stereo not given) returned Luciferase inh 35.5µM*, HEK293 tox inconclusive, NIH3T3 tox inconclusive and NPR1 antag inconclusive.
Screening CNC(=O)c1cc(C)nc2onc(C3CCN(C(C)=O)C3)c12 (stereo not given) returned HEK293 tox inactive and NIH3T3 tox 1.6%[138 µM].
For CN(C)c1ccc2nnc(-c3cc(C(=O)Nc4cccc(Cl)c4)ccn3)n2n1 the results were Luciferase inh inactive, HEK293 tox -27.6%[172 µM], NIH3T3 tox 7.94µM* and NPR1 antag -16.6%[70.6 µM].
O=C(c1ccccc1F)N1CCC2(CC1)CCN(CCc1ccccc1)c1ccccc1O2 was read as Luciferase inh inactive, HEK293 tox inconclusive, NIH3T3 tox inconclusive and NPR1 antag -2.5%.
For Cn1ncc2c(C(=O)NCc3cccc(C(F)(F)F)c3)cc(-c3ccc([S+](C)(=O)[O-])cc3)nc21 the results were HEK293 tox inactive and NIH3T3 tox -0.3%.
For CC(C)C(=O)N1CCN(c2nc3c(s2)CC(C(=O)NC2CCN(C)CC2)CC3)CC1 (stereo not given) the results were Luciferase inh inactive, HEK293 tox -3.7%, NIH3T3 tox -8.2% and NPR1 antag -1.3%.
